Assay outcomes deposited in PubChem by National Center for Advancing Translational Sciences (NCATS).
A selection: hits, their analogues and other compounds. The true share with any hit is near 10%.
12-hLO inh: qHTS Assay for Inhibitors of 12-hLO (12-human lipoxygenase) | purified 12-hLO, xylenol orange hydroperoxide absorbance | AID 1452, 2008 | Potency, µM (doses to about 57.1 µM), for inactives: at the highest dose activity change, negative = inhibition, actives largely listed as inhibitors | 0.12% of 150,000 active; active means well fitted inhibition curve with a large enough effect; inconclusive means small, poorly fitted or top-dose-only effect; further: potency means the concentration at half of the fitted maximal effect; nearly all actives have a fitted effect of over 55% in size
Target sequence (P18054 whole entry, looked up): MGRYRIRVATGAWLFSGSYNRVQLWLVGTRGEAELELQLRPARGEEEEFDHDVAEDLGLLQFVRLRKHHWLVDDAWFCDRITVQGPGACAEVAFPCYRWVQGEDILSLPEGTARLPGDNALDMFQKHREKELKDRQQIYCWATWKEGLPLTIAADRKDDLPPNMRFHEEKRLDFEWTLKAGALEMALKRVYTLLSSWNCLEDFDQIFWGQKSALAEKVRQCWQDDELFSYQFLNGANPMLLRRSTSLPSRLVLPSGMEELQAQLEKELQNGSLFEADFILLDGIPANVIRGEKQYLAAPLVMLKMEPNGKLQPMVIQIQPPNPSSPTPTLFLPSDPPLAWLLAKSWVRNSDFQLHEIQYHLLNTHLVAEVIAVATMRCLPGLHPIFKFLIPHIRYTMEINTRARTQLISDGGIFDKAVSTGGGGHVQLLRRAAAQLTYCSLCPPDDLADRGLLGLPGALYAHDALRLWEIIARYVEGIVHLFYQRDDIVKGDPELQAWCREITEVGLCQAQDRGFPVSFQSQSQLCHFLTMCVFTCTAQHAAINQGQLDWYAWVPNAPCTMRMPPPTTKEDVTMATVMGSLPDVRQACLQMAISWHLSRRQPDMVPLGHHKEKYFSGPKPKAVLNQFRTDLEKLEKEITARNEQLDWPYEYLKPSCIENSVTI
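Purified human 12hLO (150 nM final) was preincubated with compounds for 15 min at room temperature in 25 mM Hepes pH 7.0, 0.01% Triton X-100, then reacted with 40 uM arachidonic acid for 30 min. Hydroperoxide was detected with ferrous iron/xylenol orange.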
HPGD block: qHTS Assay for Inhibitors of HPGD (15-Hydroxyprostaglandin Dehydrogenase) | 15-hydroxyprostaglandin dehydrogenase [NAD(+)] (Homo sapiens), P15428 | purified HPGD, NADH fluorescence kinetic, PGE2 substrate | Potency, µM, for the others: at the highest dose activity change, negative = inhibition, actives largely listed as inhibitors | 4.3% of 150,000 active | AID 894, 2007; further: potency means the concentration at half of the fitted maximal effect
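NADH formation kinetics: reaction with 30 uM PGE2 and 1 mM NAD+ (final), 20 nM enzyme, Tris-HCl pH 8 with Tween 20, after 15 min compound preincubation at room temperature. Fluorescence change, last versus first of five reads.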
ALDH1A1 block: qHTS Assay for Inhibitors of Aldehyde Dehydrogenase 1 (ALDH1A1) | Purified ALDH1A1, NADH fluorescence, propionaldehyde substrate | Potency, µM (highest dose often 75.3 µM), without a hit: at the highest dose activity, negative = inhibition, actives largely listed as inhibitors | 7.3% of 220,000 active | AID 1030, 2008;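 further: potency means the concentration at half of the fitted maximal effect; plate controls were no enzyme wells and a reference inhibitor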
PNC assembly inh: High Content Assay for Compounds that inhibit the Assembly of the Perinucleolar Compartment | activity change (PNC), negative = inhibition, % at 10 µM | 3.1% of 140,000 active | PC3M PTB-GFP, PNC prevalence imaging, 16 h; active compounds read low;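 active means readout at or below -70, meaning at least 70% loss of cells showing the perinucleolar compartment, a nuclear body marking cancer cells; inconclusive means readout between -30 and a set limit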;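 further: plate controls were DMSO wells for no effect and camptothecin positive control wells for full effect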
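PC3M cells stably expressing PTB-GFP, 750–1000 cells/well, treated 16 h at 37 °C with compound (23 nl of library stock), in duplicate. After paraformaldehyde fixation and Hoechst stain, imaged at 20x; PNC prevalence scored by image analysis.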
Lamin A splicing: qHTS Assay for Modulators of Lamin A Splicing; Potency, µM (doses to about 46.1 µM), without a hit: top-dose ratio change, negative = inhibition, most hits filed as inhibitors; HeLa LMNA splicing GFP/RFP minigene ratio, 48 h; 0.01% of 200,000 active; active means well fitted inhibition curve with a large enough effect in the signal ratio, with a control signal flat, not every such curve was filed as active; inconclusive means small, poorly fitted or top-dose-only effect, or effect the other way, or a change in a side signal; the % refers to the signal ratio; further: potency means the concentration at half of the fitted maximal effect
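S3 HeLa cells stably expressing lamin A-EGFP splicing minigene plus DsRed2, 600 cells/well, 48 h compound exposure at 37C. Laser-scanning cytometry; analysed as GFP (500-530 nm)/RFP (575-640 nm) total intensity ratio; 0.5% DMSO vehicle.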
An asterisk follows results filed as active; ? = inconclusive; / = no result given; [ ] = dose if it differs, or a comment. Unless noted, the call rests on the fitted dose curve; in most records, active means well fitted inhibition curve with a large enough effect (not every such curve was filed as active); inconclusive means small, poorly fitted or top-dose-only effect, or another doubt; inactive means no such curve, though single readings can be large or run the other way. Unless noted, on the % scale 0 is the no-effect control and ±100 the full control effect.

SMILES	12-hLO inh	HPGD block	ALDH1A1 block	PNC assembly inh	Lamin A splicing
O=C(Nc1ccc(Cl)c(Cl)c1)c1ccc(Cn2cc(Cl)cn2)cc1	-18.0%	?	6.2%	6.3	?
Cc1cccc(C)c1OCc1n[nH]c(=S)o1	0.5%	-2.8%	8.91µM*	52.8	1.1%
Cc1ccccc1-c1cc2nc(-c3ccc([N+](=O)[O-])cc3)cc(=O)n2[nH]1	/	/	-5.8%	/	2.5%[46 µM]
Nc1c(-c2ccccc2)n[nH]c1-c1ccccc1	-0.2%	?	?	-29.5	-20.5%
CCCCOC(=O)c1ccc(NC(=O)c2cc(-c3cccs3)on2)cc1	/	/	/	/	6.0%[46 µM]
Cc1ncc(S(=O)(=O)c2ccccc2)c(-c2ccccc2)n1	5.4%	-4.0%	-5.8%	26.0	18.3%
Cc1cc2c(n1-c1ccc(C(=O)NCCc3ccc(Cl)cc3)cc1)CCCC2	/	/	/	/	7.2%[46 µM]
O=C(NN=C1C2CC3CC(C2)CC1C3)c1cccs1	7.0%	-7.8%	20µM*	?	7.0%
Cc1cccc(NC(=S)NNc2ncc(C(F)(F)F)cc2Cl)c1	-16.5%	-18.0%	28.2µM*	39.6	?
O=C(CCl)Nc1cccc(Oc2ccccc2)c1	/	/	0.282µM*	/	11.8%[46 µM]
CCOC(=O)CNC(=O)CSc1nc2cccnc2n1Cc1ccccc1	-2.4%	-10.4%	?	-80.5*	4.4%
CC1=C(C(=O)c2ccccc2)C(c2cccc([N+](=O)[O-])c2)NC(=S)N1 (configuration not stated)	/	/	1.12µM*	/	?
O=C(CSc1nnc(Cc2cccs2)n1C1CCCCC1)N1CCCc2ccccc21	-7.5%	-22.7%	3.55µM*	?	-23.4%
O=c1cc(-c2ccc([N+](=O)[O-])cc2)nc2cc(-c3ccc(F)cc3)[nH]n12	-7.4%	-23.2%	7.94µM*	?	-6.9%
Cc1ccc(C2CC(=O)NC(SCCC(C)C)=C2C#N)cc1 (configuration not stated)	-6.1%	?	12.6µM*	0.8	-4.9%
CCOC(=O)c1sc(=S)n(-c2ccccc2)c1N	14.1%	-24.8%	?	-19.5	-28.9%
Cc1ccc2[nH]c3nc(SCCN4CCOCC4)nnc3c2c1	1.4%	-16.1%	?	-4.2	-7.8%
CCN(C(=O)c1cnc(N2CCOCC2)c2ccccc12)c1cc(C)ccc1C	/	/	/	/	6.0%[46 µM]
CO/N=C/CC(=O)c1cnc(-c2ccc(Cl)cc2)s1	/	/	3.16µM*	/	?
O=C1c2c([N+](=O)[O-])cc([N+](=O)[O-])cc2S(=O)N1Cc1ccccc1 (configuration not stated)	/	/	3.55µM*	/	/
Cc1ccc(S(=O)(=O)c2cnc(-c3ccccc3)nc2N2CCN(C)CC2)cc1	/	/	2.24µM*	/	/
CC(C)C(=O)Nc1ncc(Cc2ccc(Cl)cc2)s1	/	/	-6.0%	/	-5.6%[46 µM]
COc1ccccc1NC(=O)CCSCCC(=O)Nc1ccccc1OC	-3.2%	-16.2%	14.1µM*	-8.2	-2.2%
C=CCN1c2ccccc2[C@]23C[C@@H](C(=O)OC)N(S(=O)(=O)c4c(C)noc4C)C2=NC(C(=O)OC)=C(C(=O)OC)[C@H]13	1.4%[11.4 µM]	3.1%	2.9%[13.5 µM]	/	2.3%[9.22 µM]
COc1ccc(F)cc1C(=O)C1CCCN(Cc2c(C)n(C)n(-c3ccccc3)c2=O)C1 (configuration not stated)	/	/	2.0%	/	/
SMILES	12-hLO inh	HPGD block	ALDH1A1 block	PNC assembly inh	Lamin A splicing
N#CC(=C=[N-])c1nc2ccccc2nc1-[n+]1cccc(NC(=O)c2ccc(F)cc2)c1	/	/	-8.5%	/	/
Cc1c(C)n(C)c2ccc(C(=O)NCc3cccs3)cc12	-0.5%	?	?	-119.3*	-8.7%
COc1ccc(NC(=O)CSc2nc3ccccc3n2Cc2cccc(OC)c2)cc1	/	/	/	/	8.9%[46 µM]
CN1C(=O)CC(C(=O)O)SC1=Nc1cc(Cl)c(O)c(Cl)c1 (configuration not stated)	-2.6%	-17.3%	9.2%	-5.2	3.9%
CCCCNS(=O)(=O)c1ccc2nc(SCC(=O)Nc3ccccc3Cl)[nH]c2c1	-1.2%	/	?	-6.0	-11.3%
Cc1ccc(-n2nnnc2CNC(=O)C(C)(C)C)cc1C	/	/	/	/	-7.0%[46 µM]
N#CC1=C(N)C(C#N)(C#N)C(c2cccnc2)C2COCC=C12 (configuration not stated)	-2.9%	28.2µM*	4.1%	13.0	-7.4%
NC1C(O)OC(CO)[C@@H](O)[C@@H]1O[C@H]1O[C@@H](C(=O)O)C(O)C(O)C1O (some centres not stated)	-0.1%	-4.2%	4.3%	/	-8.4%
O=C(c1noc2c1CCc1ccccc1-2)N1CCc2ccccc2C1	-10.4%	15.8µM*	?	-9.5	?
CC1=C(C(N)=O)C(c2ccc(C)o2)C(C(N)=O)=C(C)N1	0.2%	-9.7%	39.8µM*	?	13.8%
COC(=O)C1(O)CC(CC(C)C)=NN1C(=O)c1ccccc1 (configuration not stated)	-1.1%	-1.4%	-2.7%	-124.4*	1.1%
O=C(CN1C(=O)COc2ccc(S(=O)(=O)NC3CCCC3)cc21)Nc1ccc(Cl)cc1F	/	/	/	/	-1.1%[46 µM]
C[C@@]12C[C@H](O)C3[C@H](CCC4=CC(=O)CC[C@]43C)[C@H]1CC[C@@H]2c1csc(-c2ccccc2)n1 (some centres not stated)	/	-15.2%	3.2%[13.5 µM]	/	/
CC(C)CC(NC(=O)COc1ccccc1)C(=O)O (configuration not stated)	-5.5%	-3.9%	-2.5%	124.2	9.9%
CN(C)c1ccc(/C=N\Nc2nc(-c3ccccc3)cc(=O)[nH]2)cc1	-3.5%	-9.1%	?	-118.2*	-11.5%
CC(=O)c1ccc(-n2nnnc2SCC(=O)Nc2sc(C)c(C)c2C#N)cc1	-1.8%	-9.3%	17.8µM*	-9.9	-8.0%
COC(=O)C1=C(C(=O)OC)[C@@H]2N(C)c3ccccc3[C@@]23C[C@@H](C(=O)OC)N(S(=O)(=O)c2ccc(OC)cc2)C3=N1	-0.1%[11.4 µM]	-1.1%	24.2%[13.5 µM]	/	-10.5%[9.22 µM]
COc1ccc(S(=O)(=O)NC2(C(F)(F)F)N=C(c3ccccc3)NC2=O)cc1 (configuration not stated)	0.4%	-0.6%	13.0%	-113.4*	3.0%
CCc1c(C)nc(Nc2nc(C)c3ccc(OC)cc3n2)[nH]c1=O	-3.0%	-4.2%	2.24µM*	-26.9	-4.1%
CCc1cc(-c2n[nH]c(=S)n2CC)cs1	-5.6%	-27.7%	?	-9.1	?
CCOC(=S)N/C(=N\S(=O)(=O)c1ccccc1)c1ccccc1	-4.0%	?	11.2µM*	-100.0*	-8.9%
Nc1ncnc(N2CCc3ccccc32)c1[N+](=O)[O-]	/	/	-8.0%	/	/
COc1ccc(NC(=O)CN2CCN(S(=O)(=O)c3ccc(Br)cc3)CC2)cc1	/	/	/	/	-4.1%[46 µM]
CN(C)c1ncc2nc(-c3ccccc3)c(=O)n(C3CC3)c2n1	-5.2%	?	?	/	/
